# Targets with a hit are over-represented here; the source holds about 8,800 in all. About 0.5% of all pairs of compound and target were hits. A number with no mark means an inactive call.
# Key:
# Test in all cases: log2 fold change, soluble protein after heating vs DMSO (PISA); higher = thermal stabilisation; K562 lysate, 10 uM; active = over 0.2 and 3.5 SD of the protein, either way, in both replicates (recomputed)
# [1] = compound: C#Cc1cccc(Nc2ncnc3cc(OCCOC)c(OCCOC)cc23)c1 [erlotinib]
# Outline: (§1)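 Dounce homogenisation of K562 pellets in PBS pH 7.4 with 1 mM MgCl2 produced a crude extract, used at 1 mg/mL protein. Exposure to 10 μM compound lasted 30 min, and aliquots were then heated for 3 min across 48°C-58°C, pooled and brought to 0.5% NP-40 at 4°C. The supernatant after 21,000xg for 90 min was quantified by TMTpro 16plex LC-MS/MS with channel sums equalised. Duplicate values are given as log-two fold change in thermal stability relative to solvent controls.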
# [2] = compound: C/C(=N\NC(=O)C1=CC(=CC=C1)S(=O)(=O)N2CCOCC2)/C3=C(C=CC(=C3)Cl)O
# Outline: as §1
# [3] = compound: C1=CC(=CC=C1C2=NC3=C(N2)C=C(C=C3)C(=O)N)OC4=CC=C(C=C4)Cl
# Outline: as §1
# [4] = compound: C1=CC2=C(C=CC(=C2)/C=C\3/C(=O)NC(=NCC4=CC=CS4)S3)N=C1
# Outline: as §1
# [5] = compound: C1=CC2=NC=CN=C2C=C1/C=C/3\C(=O)NC(=O)S3
# Outline: as §1
# [6] = compound: C1=CC=C(C=C1)C2=NC(=C(N2)C3=CC=NC=C3)C4=CC(=C(C=C4)Cl)O
# Outline: as §1
# [7] = compound: C1=CC=C2C(=C1)C3=NNC4=CC=CC(=C43)C2=O
# Outline: as §1
# [8] = compound: C1CCN(C1)C(=O)NC2=CC=CC(=C2)NC3=NC=C(C(=N3)NCCC4=CN=CN4)Br
# Outline: as §1
# [9] = compound: C1CN(CCC1(CC2=CC=C(C=C2)Cl)N)C3=NC=NC4=C3C=CN4
# Outline: as §1
# [10] = compound: C1COCCN1CCN2C3=CC=CC=C3N=C2NC(=O)C4=CC(=CC=C4)[N+](=O)[O-] [IRAK-1-4 Inhibitor I]
# Outline: as §1
# Chain of UniProt O43502 (O43502 whole entry, looked up): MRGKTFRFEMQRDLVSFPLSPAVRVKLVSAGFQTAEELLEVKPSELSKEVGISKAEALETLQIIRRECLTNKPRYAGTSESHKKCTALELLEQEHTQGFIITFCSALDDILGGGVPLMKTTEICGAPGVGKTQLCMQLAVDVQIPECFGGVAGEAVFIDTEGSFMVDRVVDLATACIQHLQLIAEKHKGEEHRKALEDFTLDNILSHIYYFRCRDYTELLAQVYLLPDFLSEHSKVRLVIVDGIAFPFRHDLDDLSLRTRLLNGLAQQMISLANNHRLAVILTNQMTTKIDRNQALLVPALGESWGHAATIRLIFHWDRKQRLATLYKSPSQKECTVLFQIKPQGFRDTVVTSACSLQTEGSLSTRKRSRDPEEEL
# Chain of UniProt Q13546 (Q13546 whole entry, looked up): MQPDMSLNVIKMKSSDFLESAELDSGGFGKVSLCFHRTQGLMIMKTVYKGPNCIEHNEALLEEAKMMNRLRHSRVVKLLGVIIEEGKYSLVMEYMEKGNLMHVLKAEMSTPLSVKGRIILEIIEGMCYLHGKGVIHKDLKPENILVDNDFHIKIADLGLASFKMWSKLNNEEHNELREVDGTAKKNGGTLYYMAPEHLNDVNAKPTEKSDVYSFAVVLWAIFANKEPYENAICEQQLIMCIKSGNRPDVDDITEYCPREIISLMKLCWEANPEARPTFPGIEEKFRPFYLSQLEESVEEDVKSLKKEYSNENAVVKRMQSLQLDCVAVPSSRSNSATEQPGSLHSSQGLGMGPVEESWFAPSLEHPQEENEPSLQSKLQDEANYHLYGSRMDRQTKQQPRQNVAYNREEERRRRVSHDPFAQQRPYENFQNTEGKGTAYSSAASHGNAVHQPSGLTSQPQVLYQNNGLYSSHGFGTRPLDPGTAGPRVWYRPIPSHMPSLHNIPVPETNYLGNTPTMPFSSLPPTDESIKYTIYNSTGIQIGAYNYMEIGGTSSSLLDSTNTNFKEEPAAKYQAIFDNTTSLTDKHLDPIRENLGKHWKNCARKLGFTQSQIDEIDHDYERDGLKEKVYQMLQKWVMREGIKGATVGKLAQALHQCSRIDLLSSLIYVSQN
# Chain of UniProt Q86X10 (Q86X10 whole entry, looked up): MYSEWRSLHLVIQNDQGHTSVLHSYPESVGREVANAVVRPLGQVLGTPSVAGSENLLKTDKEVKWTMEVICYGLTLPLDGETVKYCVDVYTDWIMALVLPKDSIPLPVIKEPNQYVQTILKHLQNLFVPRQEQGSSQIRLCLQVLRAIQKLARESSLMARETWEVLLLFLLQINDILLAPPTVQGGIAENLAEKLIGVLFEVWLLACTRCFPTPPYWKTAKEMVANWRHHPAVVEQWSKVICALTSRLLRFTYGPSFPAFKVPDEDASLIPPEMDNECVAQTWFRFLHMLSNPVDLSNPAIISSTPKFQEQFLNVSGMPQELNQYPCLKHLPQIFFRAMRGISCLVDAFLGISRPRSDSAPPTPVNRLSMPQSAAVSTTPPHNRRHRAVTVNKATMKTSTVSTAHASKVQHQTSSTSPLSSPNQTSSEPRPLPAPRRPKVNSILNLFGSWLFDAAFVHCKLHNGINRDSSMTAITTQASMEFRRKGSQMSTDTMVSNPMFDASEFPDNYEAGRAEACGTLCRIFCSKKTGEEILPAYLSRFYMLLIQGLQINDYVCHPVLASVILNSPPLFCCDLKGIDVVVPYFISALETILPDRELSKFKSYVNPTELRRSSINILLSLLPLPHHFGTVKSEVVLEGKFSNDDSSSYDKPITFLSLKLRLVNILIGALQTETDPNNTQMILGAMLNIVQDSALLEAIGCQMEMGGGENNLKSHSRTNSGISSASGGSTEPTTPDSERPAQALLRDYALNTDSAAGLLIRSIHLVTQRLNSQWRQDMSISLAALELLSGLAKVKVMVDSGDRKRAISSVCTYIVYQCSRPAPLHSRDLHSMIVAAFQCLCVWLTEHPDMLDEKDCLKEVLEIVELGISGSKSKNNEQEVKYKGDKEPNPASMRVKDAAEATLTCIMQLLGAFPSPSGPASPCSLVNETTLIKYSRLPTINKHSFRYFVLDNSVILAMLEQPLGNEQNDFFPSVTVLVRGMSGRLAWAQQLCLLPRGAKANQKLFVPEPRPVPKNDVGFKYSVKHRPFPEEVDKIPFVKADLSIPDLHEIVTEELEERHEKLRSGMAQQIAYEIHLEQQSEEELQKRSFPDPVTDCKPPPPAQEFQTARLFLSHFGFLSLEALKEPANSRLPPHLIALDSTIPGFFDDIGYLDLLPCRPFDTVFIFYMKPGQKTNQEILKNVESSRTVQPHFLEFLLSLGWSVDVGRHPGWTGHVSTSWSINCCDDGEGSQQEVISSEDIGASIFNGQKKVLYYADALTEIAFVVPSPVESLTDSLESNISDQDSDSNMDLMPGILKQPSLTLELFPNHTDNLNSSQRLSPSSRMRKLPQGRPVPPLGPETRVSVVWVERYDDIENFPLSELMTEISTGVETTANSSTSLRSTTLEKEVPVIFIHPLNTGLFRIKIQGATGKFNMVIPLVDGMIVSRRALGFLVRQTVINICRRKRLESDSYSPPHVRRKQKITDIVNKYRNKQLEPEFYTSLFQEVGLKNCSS
# Chain of UniProt O15541 (O15541 whole entry, looked up): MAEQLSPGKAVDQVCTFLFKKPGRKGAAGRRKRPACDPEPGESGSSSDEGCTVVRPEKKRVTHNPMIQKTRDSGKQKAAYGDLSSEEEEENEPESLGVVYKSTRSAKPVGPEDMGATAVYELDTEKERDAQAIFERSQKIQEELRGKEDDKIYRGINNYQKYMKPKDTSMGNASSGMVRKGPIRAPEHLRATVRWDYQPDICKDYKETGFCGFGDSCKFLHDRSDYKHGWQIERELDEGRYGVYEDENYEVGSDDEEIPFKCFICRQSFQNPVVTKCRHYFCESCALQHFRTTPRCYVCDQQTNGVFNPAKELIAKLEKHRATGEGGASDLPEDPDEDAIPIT
# Chain of UniProt Q9NW64 (Q9NW64 whole entry, looked up): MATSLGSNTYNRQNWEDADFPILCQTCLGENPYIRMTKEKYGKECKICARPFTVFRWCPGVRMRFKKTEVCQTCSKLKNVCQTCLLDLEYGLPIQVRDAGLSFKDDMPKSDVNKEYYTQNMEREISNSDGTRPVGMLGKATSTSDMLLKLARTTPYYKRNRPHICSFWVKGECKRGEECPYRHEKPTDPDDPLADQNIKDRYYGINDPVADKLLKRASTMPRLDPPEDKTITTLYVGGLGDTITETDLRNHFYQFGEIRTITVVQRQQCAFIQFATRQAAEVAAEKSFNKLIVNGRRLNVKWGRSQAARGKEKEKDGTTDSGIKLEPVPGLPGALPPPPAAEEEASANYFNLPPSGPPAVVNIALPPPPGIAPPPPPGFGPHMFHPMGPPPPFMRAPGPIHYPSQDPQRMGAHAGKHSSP
# Chain of UniProt Q9H0R6 (Q9H0R6 whole entry, looked up): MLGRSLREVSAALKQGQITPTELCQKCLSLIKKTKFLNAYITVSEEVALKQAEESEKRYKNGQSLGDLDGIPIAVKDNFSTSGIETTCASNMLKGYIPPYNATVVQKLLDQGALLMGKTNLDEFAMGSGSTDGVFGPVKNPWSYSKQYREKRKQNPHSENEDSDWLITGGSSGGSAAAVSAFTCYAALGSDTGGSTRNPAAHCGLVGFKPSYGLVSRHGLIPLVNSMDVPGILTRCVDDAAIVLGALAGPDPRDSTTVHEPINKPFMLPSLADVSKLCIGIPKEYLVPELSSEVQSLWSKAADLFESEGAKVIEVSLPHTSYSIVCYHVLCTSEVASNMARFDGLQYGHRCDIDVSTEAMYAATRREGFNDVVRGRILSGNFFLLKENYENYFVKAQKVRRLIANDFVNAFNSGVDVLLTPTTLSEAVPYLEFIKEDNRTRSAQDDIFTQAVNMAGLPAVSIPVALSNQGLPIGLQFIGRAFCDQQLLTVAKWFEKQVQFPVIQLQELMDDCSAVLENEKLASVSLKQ
# Chain of UniProt Q8NC42 (Q8NC42 whole entry, looked up): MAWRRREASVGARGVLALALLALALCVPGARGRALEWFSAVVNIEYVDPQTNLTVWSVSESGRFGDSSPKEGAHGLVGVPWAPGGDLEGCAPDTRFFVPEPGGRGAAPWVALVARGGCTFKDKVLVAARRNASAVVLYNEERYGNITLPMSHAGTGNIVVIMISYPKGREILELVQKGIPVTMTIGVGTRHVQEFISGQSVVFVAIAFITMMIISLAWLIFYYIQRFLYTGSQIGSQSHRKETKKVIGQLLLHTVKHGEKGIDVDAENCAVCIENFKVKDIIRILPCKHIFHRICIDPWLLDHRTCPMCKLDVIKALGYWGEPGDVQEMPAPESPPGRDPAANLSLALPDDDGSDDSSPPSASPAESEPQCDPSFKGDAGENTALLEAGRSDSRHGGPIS
# Chain of UniProt Q9UPU9 (Q9UPU9 whole entry, looked up): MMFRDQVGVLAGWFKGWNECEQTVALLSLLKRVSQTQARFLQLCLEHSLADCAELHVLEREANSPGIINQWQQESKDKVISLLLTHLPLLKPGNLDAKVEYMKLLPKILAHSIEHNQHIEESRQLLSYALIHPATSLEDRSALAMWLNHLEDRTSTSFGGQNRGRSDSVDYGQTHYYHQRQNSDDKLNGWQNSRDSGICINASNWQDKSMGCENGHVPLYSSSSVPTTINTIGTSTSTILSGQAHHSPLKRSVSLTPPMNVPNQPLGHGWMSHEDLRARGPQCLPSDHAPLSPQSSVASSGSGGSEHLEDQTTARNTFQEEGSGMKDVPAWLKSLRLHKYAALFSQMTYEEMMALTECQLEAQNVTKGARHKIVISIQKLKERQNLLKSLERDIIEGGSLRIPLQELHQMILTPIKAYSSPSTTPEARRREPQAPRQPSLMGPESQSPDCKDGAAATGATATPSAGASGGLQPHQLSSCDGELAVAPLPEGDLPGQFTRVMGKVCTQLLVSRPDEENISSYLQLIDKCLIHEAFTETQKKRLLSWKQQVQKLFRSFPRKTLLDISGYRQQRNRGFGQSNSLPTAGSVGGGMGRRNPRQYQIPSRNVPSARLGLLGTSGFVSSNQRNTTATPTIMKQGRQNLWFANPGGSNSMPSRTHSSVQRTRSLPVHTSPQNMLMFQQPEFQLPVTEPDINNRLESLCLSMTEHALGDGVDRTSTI
Target,log2 fold change [1],log2 fold change [2],log2 fold change [3],log2 fold change [4],log2 fold change [5],log2 fold change [6],log2 fold change [7],log2 fold change [8],log2 fold change [9],log2 fold change [10]
SAMD4A (UniProt Q9UPU9),-0.172,-0.014,0.11,0.097,-0.153,0.11,-0.041,-0.046,0.013,0.063
RNF181 (UniProt Q9P0P0),0.031,0.037,0.016,0.036,-0.001,0.022,-0.058,0.03,0.099,-0.014
RBM4 (UniProt Q9BWF3),-0.031,0.059,-0.008,0.009,0.008,-0.065,-0.008,0.001,0,-0.003
SERPINI1 (UniProt Q99574),-0.003,-0.021,-0.037,0.027,0.054,-0.007,-0.117,0.029,0.038,0.031
RNF113A (UniProt O15541),-0.039,-0.039,0.036,0.027,-0.008,-0.01,-0.02,-0.005,0.01,0.02
RBBP7 (UniProt Q16576),-0.038,-0.032,-0.021,-0.005,0.007,-0.014,-0.008,0.045,-0.022,-0.082
RFC3 (UniProt P40938),0.05,0.01,-0.034,0.024,0.005,0.005,-0.027,-0.002,0.049,0.028
RNF149 (UniProt Q8NC42),-0.044,-0.03,0.003,-0.046,0.135,-0.021,-0.031,,,0.068
RPL36AL (UniProt Q969Q0),-0.036,-0.098,-0.012,0.061,-0.029,0.029,0.048,0.049,-0.05,-0.109
RAD51C (UniProt O43502),0,-0.053,0.023,-0.074,-0.003,0.001,-0.004,0.017,0.02,-0.051
ROCK1 (UniProt Q13464),-0.01,0.029,0,0.075,-0.036,-0.004,-0.041,0.008,0.075,0.004
RPS9 (UniProt P46781),-0.034,0.022,-0.03,-0.054,-0.016,-0.011,0.011,0.025,-0.018,-0.017
RAB27A (UniProt P51159),-0.045,0.023,-0.014,0.009,-0.009,-0.003,-0.025,-0.031,-0.015,-0.049
RIC1 (UniProt Q4ADV7),0,-0.239,-0.074,0.025,-0.176,0.044,0.035,0.038,0.057,0.022
RALGAPB (UniProt Q86X10),0.024,-0.047,0.051,0.018,0,-0.038,-0.074,-0.008,0.049,0.033
RFC5 (UniProt P40937),0.02,0.024,-0.025,0.036,-0.012,0.029,-0.074,0.004,0.023,0.019
RPL28 (UniProt P46779),-0.012,-0.104,0.006,-0.009,-0.037,0.019,0.016,-0.003,0,-0.02
"RAPGEF2, A0A2R8YGD3",-0.009,0.16,0.038,0.042,-0.083,-0.047,0.053,0.007,-0.085,0.007
RPS6KB1 (UniProt P23443),-0.017,-0.018,-0.034,0.013,-0.001,0.083,0.322 (active),0.085,0.027,0.028
RIOK1 (UniProt Q9BRS2),-0.033,-0.029,0.034,0.209,0.393 (active),0.128,0.4 (active),-0.024,0.028,-0.02
RIPK1 (UniProt Q13546),-0.026,-0.01,-0.017,-0.022,-0.015,0.008,0.08,0.031,-0.057,0
RNF40 (UniProt O75150),-0.008,-0.01,0.007,-0.039,-0.016,0.003,-0.04,0.011,0.024,-0.008
RBM22 (UniProt Q9NW64),0.028,-0.005,0.025,-0.07,0.013,-0.034,-0.021,-0.02,0.009,0.018
QRSL1 (UniProt Q9H0R6),-0.01,-0.003,0.004,-0.14,-0.111,0.002,0.116,-0.017,0.022,-0.01
RPLP0P6 (UniProt Q8NHW5),-0.003,-0.069,-0.034,0.026,-0.05,0.009,0.03,0.024,0.004,0.008
